Experimental data: PubChem BioAssay AID504332 (National Center for Advancing Translational Sciences (NCATS), 2011)
Out of some 350,000 compounds screened, about 31,000 (8.9%) were called active. Roughly 15% stayed inconclusive and do not appear here. Calls come from the whole dose curve; as a rule, active = well fitted inhibition curve with a large enough effect; inconclusive = small, poorly fitted or top-dose-only effect; inactive = no such curve, though single readings can be large or run the other way. Many of the other results were omitted from the sample, so actives are more common in it than they were.

Each compound was assayed against Histone-lysine N-methyltransferase EHMT2 (Homo sapiens) (UniProt Q96KQ7) (assay: qHTS Assay for Inhibitors of Histone Lysine Methyltransferase G9a). Conditions: G9a H3K9 monomethylation, AlphaScreen, 2 h; series mostly up to 59 µM; activity, negative = inhibition: at the top concentration.
Sequence of Histone-lysine N-methyltransferase EHMT2 (Homo sapiens) (Q96KQ7 913-1193 limits assumed): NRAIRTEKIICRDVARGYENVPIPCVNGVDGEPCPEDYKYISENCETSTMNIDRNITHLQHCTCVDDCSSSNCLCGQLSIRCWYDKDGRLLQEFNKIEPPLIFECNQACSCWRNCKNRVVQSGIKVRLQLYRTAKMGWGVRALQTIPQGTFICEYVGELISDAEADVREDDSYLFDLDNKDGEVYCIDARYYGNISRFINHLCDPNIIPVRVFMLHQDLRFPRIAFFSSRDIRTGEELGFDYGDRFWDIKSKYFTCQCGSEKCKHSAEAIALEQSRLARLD
Summary of the method: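 AlphaScreen read-out: biotin-H3K9 peptide (500 nM) methylation by 20 nM enzyme with 20 uM SAM, 2 h at room temperature after 15 min compound preincubation; anti-monomethyl H3K9 antibody plus donor/acceptor beads, 10 min dark.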
% is set by controls: 0 for no effect and ±100 for the full control effect; potency is the fitted concentration of half-maximal effect.
Note: nearly all actives have a fitted effect of over 75% in size.

Row | SMILES | activity, negative = inhibition | Potency
1 | CCOC(=O)c1ccc(NC(=O)CC2C(=O)N(c3cccc(OC)c3)C(=O)N2C2CCCCC2)cc1 (stereo not given) | -29% (inactive) | –
2 | CC(=O)NC12CC3CC(C1)CC(C(=O)N1CCN(S(=O)(=O)c4cccs4)CC1)(C3)C2 | 5.2% [at 12.7 µM] (inactive) | –
3 | Cc1c(C(=O)NNC(=O)c2ccncc2)oc2ccccc12 | 1.49% [at 12.7 µM] (inactive) | –
4 | CCn1ccnc1CNC(=O)CC1C(=O)NCCN1CCCc1ccccc1 (stereo not given) | 39.1% [at 102 µM] (inactive) | –
5 | Cc1cccc(C(=O)N2CCCN(C(=O)c3cccc(C)c3)CC2)c1 | -5.03% [at 12.7 µM] (inactive) | –
6 | CCOc1ccc(CNC(=O)Cn2cc3c(n2)-c2c(oc(C(=O)N4CCCC4)c2C)CC3)cc1 | -35.9% (inactive) | –
7 | COc1ccc(C(=O)Nc2onc3c2CCCC3)cc1 | -27.1% (inactive) | –
8 | Cc1cc(C)c(NC(=O)CSc2nc3nccnc3c(=O)n2CCc2c[nH]c3ccccc23)c(C)c1 | 4.58% (inactive) | –
9 | COc1cc(NC(=S)NCc2ccc(S(N)(=O)=O)cc2)cc(OC)c1 | – | 17.8 µM (active)
10 | O=C(CSc1nc(-c2ccco2)cc(C(F)(F)F)n1)NCc1cccs1 | – | inactive
11 | Cc1ccc(S(=O)(=O)N2CCC(N3CCCCCC3)CC2)cc1 | – | 10 µM (active)
12 | CCCCNC(=O)CCn1c(=S)[nH]c2cc3c(cc2c1=O)OCO3 | 5.03% [at 0.0925 µM] (inactive) | –
13 | COc1cc(OC)nc(NC(=O)CCl)n1 | -4.48% (inactive) | –
14 | COc1cc(C(=O)NCc2cc3cc(Cl)ccc3n2C)cc(OC)c1OC | -11.8% [at 102 µM] (inactive) | –
15 | C/C(=N/Nc1ccc(Cl)cc1)c1cnnc(-c2ccccc2)n1 | – | 39.8 µM (active)
16 | COc1ccccc1C(=O)NCCC(=O)NCC(c1ccco1)N1CCCCC1 (stereo not given) | -3.11% [at 102 µM] (inactive) | –
17 | O=c1cc2nc(-c3ccccc3)nc(SCCOc3ccc(Cl)cc3)n2[nH]1 | -23.9% (inactive) | –
18 | COc1ccc(-c2nnc(SC(=O)N3c4ccccc4Sc4ccccc43)o2)cc1 | – | 17.8 µM (active)
19 | O=C(NCc1ccccc1CN1CCCC1)C1CCN(S(=O)(=O)c2ccc(Cl)cc2)CC1 | 16% (inactive) | –
20 | CCCn1c(=N)c(C(=O)NCc2ccccc2)cc2c(=O)n3cccc(C)c3nc21 | 0.45% (inactive) | –
21 | COc1cc(/C=C(\C#N)c2nc3c(s2)CC(C)CC3)ccc1O (stereo not given) | – | 50.1 µM (active)
22 | CN=C1C=C/C(=N/N=c2\ccn(O)cc2C)C=C1C | – | 7.94 µM (active)
23 | CC1CCN(C(=O)COC(=O)c2cc(=O)[nH]c3ccccc23)CC1 | -8.14% [at 12.7 µM] (inactive) | –
24 | COc1ccc(Nc2ncc3c(n2)CCN(C(=O)OC(C)(C)C)C3)cc1 | -31.3% (inactive) | –

Row | SMILES | activity, negative = inhibition | Potency
25 | COCCN(Cc1ccco1)C(=O)Cn1ncc2c([nH]c3ccccc32)c1=O | -4.69% (inactive) | –
26 | O=C(c1cccs1)N1CCC(c2nc3ccccc3s2)CC1 | – | 39.8 µM (active)
27 | COc1ccc(CNC(=O)c2cc3c(=O)[nH]c4ccc(C)cc4c3s2)c(OC)c1 | 9.06% (inactive) | –
28 | COc1ccc(OC)c(/C=C/C(=O)c2ccc3c(c2)OCO3)c1 | 13.7% [at 12.7 µM] (inactive) | –
29 | C=CCNC(=S)/N=c1/ccccn1Cc1ccccc1 | – | 31.6 µM (active)
30 | COc1ccccc1S(=O)(=O)NCc1ccc(C(=O)N(C)Cc2ccc(F)cc2)cc1 | 6.01% [at 2.33 µM] (inactive) | –
31 | CC1=C(c2ccc(C)c(C)c2)S(=O)(=O)NC1=NCc1ccccc1Cl | -30.7% (inactive) | –
32 | Cc1nn(-c2ccccc2)c(Cl)c1C(=O)Nc1ccccc1 | 50.1% [at 12.7 µM] (inactive) | –
33 | CCn1cc(C(=O)NCCCN2CCCCCC2)c(=O)c2cc(S(=O)(=O)N3CCc4ccccc4C3)ccc21 | – | 31.6 µM (active)
34 | CN(C(=O)COc1ncnc2c1cnn2-c1ccccc1)C1CCCCC1 | 25.1% [at 0.0925 µM] (inactive) | –
35 | CCOC(=O)c1ccc(NC(=S)N2CCN(c3ccccn3)CC2)cc1 | 0.189% [at 102 µM] (inactive) | –
36 | CCCCc1ccc(NC(=S)N2CCCC(CO)C2)cc1 (stereo not given) | 22.7% (inactive) | –
37 | CCC(=O)c1cc(F)ccc1OCC(=O)Nc1ccc2c(c1)OCCO2 | -5.64% [at 12.7 µM] (inactive) | –
38 | COc1ccc(NC(=O)CCC(=O)Nc2nnc(C3CCCCC3)s2)cc1 | -0.257% [at 102 µM] (inactive) | –
39 | Oc1ccc(/C=N/N(Cc2ccccc2)c2ccccc2)cc1 | – | 39.8 µM (active)
40 | O=C(NCc1ccc(F)cc1)c1ccc2nc(N3CCCCC3)sc2c1 | 23% (inactive) | –
41 | O=C(Nc1ncccc1O)c1ccc(C(=O)c2ccccc2)cc1 | -9.21% [at 0.501 µM] (inactive) | –
42 | CCn1c(=O)c2ccccc2n(CC(=O)N2CCCc3ccccc32)c1=O | -7.66% [at 0.501 µM] (inactive) | –
43 | COc1ccc(N=Nc2ccc(O)c(P(=O)(c3ccccc3)c3ccccc3)c2)cc1 | 4.01% [at 102 µM] (inactive) | –
44 | CC(Sc1cccc[n+]1[O-])C(=O)Nc1cccc(S(=O)(=O)N2CCOCC2)c1 (stereo not given) | – | 8.91 µM (active)
45 | CCN1CCN(CCNC(=O)c2ccc3c(c2)NC(=O)/C(=C\c2ccc(OC)c(OC)c2)S3)CC1 | 4.92% [at 0.0925 µM] (inactive) | –
46 | CC(C)c1ccccc1OCC(O)CN(CC(O)COc1cccc2ccccc12)C(C)C (stereo not given) | -40% [at 102 µM] (inactive) | –
47 | COc1ccc2nc(SCc3ccccc3)nc(C)c2c1 | 285% (inactive) | –
48 | O=C(Cn1c(=O)n(Cc2cccs2)c(=O)c2cccnc21)Nc1ccc(F)cc1 | 4.79% (inactive) | –

Row | SMILES | activity, negative = inhibition | Potency
49 | Clc1ccc(-n2nnnc2CN2CCCCC2)cc1Cl | 15.7% (inactive) | –
50 | O=S(=O)(Nc1ccc2nc(-c3cccc(Cl)c3)oc2c1)c1ccccc1 | 8.09% (inactive) | –
51 | COc1ccc(C2=NN(C(=O)c3ccccc3C(=O)O)C(c3ccccc3O)C2)cc1 (stereo not given) | -9.47% (inactive) | –
52 | COc1ccc(-c2cn[nH]c2-c2ccc(OC)cc2)cc1 | -3.6% [at 102 µM] (inactive) | –
53 | COc1ccc2sc(-c3ccc(N(C)C)cc3)c(C#CCO)c2c1 | 8.02% [at 0.501 µM] (inactive) | –
54 | Cc1ccc(-n2cc(CN(C)Cc3nccn3C)c(-c3cccc(C)c3)n2)cc1 | – | 39.8 µM (active)
55 | Cc1ccc(COc2ccc(/C=N/NC(=O)CN3CCCCC3)cc2)cc1 | -11.8% [at 102 µM] (inactive) | –
56 | COC(=O)CN1C(=O)C(C)(C)Oc2ccc(C(=O)Nc3cccc(OC)c3)cc21 | 15.9% [at 102 µM] (inactive) | –
57 | O=C(CCCCO)c1ccc(O)c(Cl)c1 | 1.29% [at 2.33 µM] (inactive) | –
58 | CCN1C(=O)[C@H]2[C@@H](c3ccc(-c4ccc(OC)cc4)cc3)N[C@@](Cc3ccccc3)(C(=O)OC)[C@H]2C1=O | -6.39% [at 2.33 µM] (inactive) | –
59 | COc1ccc(N2C(=O)c3cccc4cccc(c34)C2=O)nn1 | -3.86% [at 12.7 µM] (inactive) | –
60 | CC(=O)Nc1ccc(NC(=O)c2sc3nc4c(c(-c5ccc(C)cc5)c3c2N)CCC4)cc1 | -37.6% (inactive) | –
61 | COc1cc2ccccc2cc1C(=O)Nc1ccncc1 | 1.4% [at 102 µM] (inactive) | –
62 | Cc1ccc(C)n1-c1nnc(N2CCC(C(=O)NCc3ccc(F)cc3)CC2)s1 | 4.77% (inactive) | –
63 | CCc1cccc(C)c1NC(=S)N(CCCN1CCN(C)CC1)Cc1cccs1 | 112% (inactive) | –
64 | Cc1cc(C)cc(NC(=O)CN2C(=O)c3ccccc3C2=O)c1 | 30% [at 102 µM] (inactive) | –
65 | O=C(Nc1ccc(C(F)(F)F)cc1)c1cccc(-n2cnnn2)c1 | -33% (inactive) | –
66 | CC(=O)N1c2ccc(S(=O)(=O)N3CCCC(C(=O)NCc4ccc(Cl)cc4)C3)cc2CC1C (stereo not given) | 10.1% (inactive) | –
67 | O=c1[nH]c(SCc2ccccc2)nnc1-c1ccccc1 | 10% (inactive) | –
68 | Cc1ccc(Cn2ccc(NC(=O)C3C4CCC(C4)C3C(=O)O)n2)cc1 (stereo not given) | – | 56.2 µM (active)
69 | O=C(c1cccc(Cl)c1)N1CCN(CCc2ccncc2)CC1 | 1.83% (inactive) | –
70 | Cc1ccc2nc(SC(C)C(=O)NCc3ccco3)[nH]c2c1 (stereo not given) | – | 39.8 µM (active)
71 | COc1ccc(OCCn2cc(C(=O)C3CCCCC3)c3ccccc32)cc1 | 29.3% (inactive) | –
72 | CC1CCCN(c2cc3c(cc2F)c(=O)c(S(=O)(=O)c2cccc(Cl)c2)cn3Cc2ccccc2)C1 (stereo not given) | 2.11% (inactive) | –

Row | SMILES | activity, negative = inhibition | Potency
73 | Cc1cccc(CSc2nnc(NC(=O)CSc3nnc(C)s3)s2)c1 | 15.2% [at 102 µM] (inactive) | –
74 | COc1ccccc1-c1nnc(NC(=O)c2cccc(N3C(=O)CCC3=O)c2)o1 | – | 1.41 µM (active)
75 | O=C(CSc1nccn1-c1ccc(F)cc1)Nc1cccc2ccccc12 | – | 14.1 µM (active)
76 | O=C(CCN1C(=O)/C(=C/c2cccs2)SC1=S)NNC(=O)c1cccc(O)c1 | 20.4% [at 102 µM] (inactive) | –
77 | COc1ccc2c(-c3ccccc3)cc(SCC(=O)N(C)C3CCS(=O)(=O)C3)nc2c1 (stereo not given) | -40.4% (inactive) | –
78 | Cc1ccc(S(=O)(=O)N2CCC(C(=O)NCCC3=CCCCC3)CC2)cc1C | 15.2% [at 0.501 µM] (inactive) | –
79 | CN(C)S(=O)(=O)c1cc(C(=O)Nc2ccn(C)n2)c(Cl)cc1Cl | 19.1% [at 12.7 µM] (inactive) | –
80 | O=C(CNc1cccc(S(=O)(=O)N2CCCCC2)c1)Nc1ccccc1F | 14.7% [at 12.7 µM] (inactive) | –
81 | CCOC(=O)C1=C(CN2CCCCCC2)NC(=O)NC1c1cccc([N+](=O)[O-])c1 (stereo not given) | -40.2% [at 102 µM] (inactive) | –
82 | Cc1cc(N2C(=O)C(=O)/C(=C(/O)c3ccc(Cl)cc3)C2c2cccc(Br)c2)no1 (stereo not given) | -2.11% (inactive) | –
83 | CN(C)CCCN(C(=O)c1ccc(S(=O)(=O)N2CCCCCC2)cc1)c1nc2cc3c(cc2s1)OCCO3 | – | 44.7 µM (active)
84 | CCN(CCCNC(=O)c1c(C)oc2ncn(CC(C)C)c(=O)c12)Cc1ccccc1 | -2.01% (inactive) | –
85 | Cc1ccc(Cn2c(=O)n(Cc3nc(-c4ccccc4)no3)c(=O)c3cc4c(cc32)OCO4)cc1 | -6.65% (inactive) | –
86 | COC(=O)c1ccc2c(c1)N(CC(=O)Nc1ccc(C)c(C)c1)C(=O)c1ccccc1S2 | -3.69% (inactive) | –
87 | CC(C)=C1SC(N2CCN(c3cccc(C)c3)CC2)=NC1=O | 10.3% [at 12.7 µM] (inactive) | –
88 | O=C(CCCl)Nc1ccc(S(=O)(=O)NCc2ccco2)cc1 | -13% (inactive) | –
89 | Cc1cc2c(cc1C)[n+](C)cn2CC(O)COCC1CC=CCC1 (stereo not given) | – | 39.8 µM (active)
90 | CC(OC(=O)CN1C(=O)c2ccccc2C1=O)C(=O)c1ccccc1 (stereo not given) | 12.8% [at 12.7 µM] (inactive) | –
91 | Cc1ccsc1/C=N/n1c(=S)[nH]nc(C)c1=O | 5.6% (inactive) | –
92 | COCCCn1c(SCC(=O)NC2CCCC2)nnc1-c1ccccc1 | 23% [at 102 µM] (inactive) | –
93 | CCC(C)NC(=O)Cn1c(=O)n(-c2ccc(Cl)cc2)c(=O)c2c3c(sc21)CCCC3 (stereo not given) | -9.15% (inactive) | –
94 | O=C(NCc1cccc(Cl)c1)C1=CC=CN2CCS(=O)(=O)N=C12 | -59.1% [at 12.7 µM] (inactive) | –
95 | CCOC(=O)N1CCN(CCC(=O)Nc2ccccc2)CC1 | -0.171% [at 0.501 µM] (inactive) | –
